Bst PK mod: alters activity of Bacillus stearothermophilus pyruvate kinase; purified pyruvate kinase, luminescence ATP production; ribose 5-phosphate activator present at AC10; Potency, µM; hit rate 1.2% among 51,000; in the data active = potency below about 11 µM; inconclusive = mostly about 12 µM to 25 µM;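 the screen sought inhibitors and activators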;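 also: scaled between full activation by ribose 5 phosphate and full inhibition by luteolin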
Luciferase inh: inhibitors of firefly luciferase; P08659; purified firefly luciferase, luminescence, 8 min; Potency, µM (titrated, usually from 57.1 µM), for inactives: at the highest dose activity change, negative = inhibition, most hits filed as inhibitors; hit rate 2.2% among 72,000; also: % is scaled to controls: 0 for no effect and ±100 for the full control effect; nearly all actives have a fitted effect of over 40% in size
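Luminescence read-out after 8 min at room temperature; enzyme reaction used luciferin plus 10 uM ATP (linear range) in imidazole buffer pH 7.2 with KCl, MgCl2, Tween 20 and BSA. Each sample was run as a titration.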
Caspase-7 inhib: blocks human caspase-7 allosterically or competitively. Potency, µM (titrated, usually from 57.5 µM), for the others: at the top dose activity change, negative = inhibition, usual class: inhibitors. recombinant caspase-7, Ac-DEVD-AFC fluorescence rate. AID 889. hit rate 0.02% among 75,000; active = well fitted inhibition curve with a large enough effect in the main read-out, with a control signal flat, not every such curve was filed as active; inconclusive = small, poorly fitted or top-dose-only effect, or a change in a side signal; also: % of control where 0% means no effect
Caspase-1 inhib: allosteric or competitive inhibitors of human caspase-1; hit rate 0.03% among 75,000; Caspase-1 enzyme, Ac-WEHD-AFC fluorogenic rate; Potency, µM (series often up to 57.5 µM), without a hit: at the highest dose activity change, negative = inhibition, usual class: inhibitors;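 also: plate controls were vehicle for no effect and no substrate for full effect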
Tau fil binding: binds recombinant human tau filaments; recombinant tau filaments, thioflavin S fluorescence, 15 h; filaments grown with octadecylsulfate alongside compound; Potency, µM (series often up to 57.1 µM), for the others: top-dose activity change, negative = inhibition; P10636; hit rate 2% among 71,000;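 also: % is scaled to controls: 0 for no effect and ±100 for the full control effect; actives lower thioflavin S fluorescence by blocking filaments or displacing dye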
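Thioflavine S fluorescence (ex 450, em 510 nm) reports filaments formed from 1 uM human tau plus 30 uM ODS over 15 h at 37 C (10 mM HEPES pH 7.4, 100 mM NaCl, 5 mM DTT); compounds displacing dye or blocking filaments lower signal.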
* hit, by the source's call; i = inactive; u = inconclusive; x = not tested or not shown; ! = repeats disagree; [ ] = remark or other dose. Hits are enriched below; roughly 4% of the tested compounds scored in any of these assays. Unless noted, calls follow the shape of the dose curve; as a rule, active = well fitted curve in the direction sought with a large enough effect; inconclusive = small, poorly fitted or top-dose-only effect, or another doubt; inactive = no such curve, though single readings can be large; an effect the other way counts as inactive or inconclusive. Potency is read from the fitted curve at half-maximal effect.

SMILES	Bst PK mod	Luciferase inh	Caspase-7 inhib	Caspase-1 inhib	Tau fil binding
O=C(Cn1cc2c(n1)CCCC2)N1CCCc2ccccc21	x	-1%	1%	-6%	20%
O=C(COc1ccc2c(c1)OCO2)NC12CC3CC(CC(C3)C1)C2	>57	-2%	-4%	1%	-10%
CN(C)c1ncc2nc(-c3ccccc3)c(=O)n(CCC#N)c2n1	x	1%[11.4 µM]	u	x	327%
c1ccc2cc(NCNc3ccc4ccccc4c3)ccc2c1	x	-14%[11.4 µM]	-1%[11.5 µM]	-2%[11.5 µM]	2.5µM*
O=C(CSc1nnc(-c2ccccc2)o1)c1ccc2c(c1)OCCO2	>57	3%	-1%	-1%	18%
COc1cccc(-c2noc(-c3cccs3)n2)c1	u	10µM*	0%	-3%	18%
COC(=O)c1c(C(=O)OC)c(C)n(Cc2ccco2)c1C	>57	-3%	-2%	-1%	0%
COC(=O)NC(c1cccc(C)c1)[C@@]1(C(=O)OC)CCCC1=O (some centres undefined)	x	x	1%[11.5 µM]	0%[11.5 µM]	x
COCCNc1ncnc2ccc(-c3ccc(N(C)C)cc3)cc12	x	0%[2.29 µM]	-1%	-2%	16µM*
C=C(C)C(O)/C=C/c1cccc(OC)c1 (centres undefined)	x	x	-4%[11.5 µM]	-2%[11.5 µM]	x
O=C(Nc1ccccc1)Nc1ccccc1	x	x	2%	1%	3%
COC(=O)N1CCC2(CC1)CCN(c1ncccn1)CC2	x	1%[11.4 µM]	-2%	-3%	-3%
O=C(COc1ccccc1Cl)Nc1ccc2c(c1)OCCO2	x	10µM*	1%	-1%	10%
CN(C)c1ccc(N=Cc2ccco2)cc1	x	20µM*	-3%	-7%	13µM*
COc1cccc(-c2cn3nc(C)c(C)nc3n2)c1	i	13µM*	u	x	10µM*
COc1ccc(NC(=O)c2cnc3sccn3c2=O)cc1OC	x	-3%	2%	1%	-1%
CCOc1ccc(NC(=O)c2oc3ccccc3c2NC(=O)CC)cc1	5.4*	-3%	-1%	-3%	43%
Cc1ccc(S(=O)(=O)N[C@H]2COC(=O)C/C=C\[C@H](C)[C@@H](NS(=O)(=O)c3ccc(C)cc3)COC(=O)C/C=C\[C@@H]2C)cc1	x	1%[11.4 µM]	1%[11.5 µM]	-2%[11.5 µM]	x
O=S(=O)(c1ccccc1)N1CCC[C@@]2(CCN(Cc3cc(C(F)(F)F)cc(C(F)(F)F)c3)C2)C1	x	-2%[11.4 µM]	-1%	1%	-11%
Nc1c(C(=O)Nc2ccc3c(c2)OCCO3)nnn1CCc1ccccc1	x	16µM*	1%	0%	-11%
Cc1ccc([C@@]2(C)CC/C(=N/N=C3\CC[C@](C)(c4ccc(C)c(C)c4)c4cc(C)c(C)cc43)c3cc(C)c(C)cc32)cc1C	x	2%[11.4 µM]	1%[11.5 µM]	1%[11.5 µM]	7%[11.4 µM]
Oc1[nH]c2ccccc2c1/C=N/c1nccs1	u	25µM*	-6%	-5%	13µM*
CC[C@H]1CC[C@H]2[C@@H]3CC=C4C[C@H](OC(C)=O)[C@@H](N)C[C@@]4(C)[C@H]3CC[C@@]12C	x	2%[11.4 µM]	-2%[11.5 µM]	0%[11.5 µM]	11%[11.4 µM]
Cc1ccc2[nH]c(-c3cccc(N)c3)cc2c1	u	13µM*	-3%	-2%	10µM*
COc1ccc2nc(N3CCCCC3)c(C#N)cc2c1	i	25µM*	u	x	i
SMILES	Bst PK mod	Luciferase inh	Caspase-7 inhib	Caspase-1 inhib	Tau fil binding
CC(C)=CCC/C(C)=C/CO/N=C1/[C@H]2O[C@@H]2[C@@H](O)[C@H]2[C@H]1CCn1c(=O)n(C)c(=O)n12	x	0%[11.4 µM]	-1%[11.5 µM]	0%[11.5 µM]	x
O=C(Nc1cccc2nsnc12)c1cccs1	>11	16µM*!	-7%	-5%	-20%
CC1=NNC(=S)NCCCN2CCN(CCCNC(=S)NN=C(C)C=NNC(=S)NCCCN3CCN(CCCNC(=S)NN=C1)CC3)CC2	x	0%[11.4 µM]	-3%[11.5 µM]	-1%[11.5 µM]	u
C/C(=C\C(=O)c1ccc(F)cc1)Nc1ccc(N2CCOCC2)cc1	>57	0%	-4%	-2%	6.3µM*
COCCn1c(C)cc(C(=O)COC(=O)C23CC4CC(CC(O)(C4)C2)C3)c1C	i	13µM*	1%	-2%	8%
COc1ncc2ncc(=O)n(CCC#N)c2n1	x	1%[11.4 µM]	-3%	3%	6%
CC(=O)Nc1cccc(Oc2ccc(-c3noc(C)n3)cc2)c1	i	13µM*	0%	-2%	-8%
NC(=O)C1CCN(c2oc(-c3ccccc3F)nc2S(=O)(=O)c2ccc(Cl)cc2)CC1	11*	-1%	0%	-1%	18%
O=C(Nc1ccc2c(c1)OCCO2)c1ccc(Br)o1	u	5µM*	x	x	x
O=C(Nc1ccc(OC(F)(F)F)cc1)c1cnc2n(c1=O)CCS2	x	-4%	-1%	-2%	3%
Cc1nn2c(c1-c1ccccc1)NC1=C(C(=O)CCC1)C2c1cccnc1 (centres undefined)	>57	1%	1%	4%	-15%
CCOc1ccc(C(=O)Nc2nnn(CC)n2)cc1	x	25µM*	1%	-1%	2%
Cc1ccc(/C=c2\sc3nc(-c4cccnc4)nn3c2=O)cc1	x	7.9µM*	-6%	-2%	-8%
COCC(C)Nc1ncnc2c1cnn2-c1ccc(Cl)cc1 (centres undefined)	11*	7.9µM*	x	x	x
CC(C)(C)c1ccccc1NC(=O)c1ccco1	>57	2%	0%	4%	-1%
CC(C)(C)c1ccc(-c2nnc(SCC(=O)O)n2N)cc1	x	16µM*	2%	0%	9%
CC(C)C(C)C	x	x	0%	-8%	14%
CCOC(=O)N1CCN(C(=O)C2CCCN(c3nc4ccc(OCC)cc4s3)C2)CC1 (centres undefined)	x	u	-4%	5%	-10%
COC(=O)c1ccc(C(NC(=O)OCc2ccccc2)/C(F)=C/[C@@H](C)C(=O)NCc2nc3ccccc3s2)cc1 (some centres undefined)	x	x	-4%	-6%	i
Nc1cc(Cl)c(N)cc1Cl	x	-2%	-1%	-2%	25µM*
COC(=O)c1ccc(C2c3c(oc4cc(C)c(C)cc4c3=O)C(=O)N2CCCN(C)C)cc1 (centres undefined)	x	0%	-1%	-2%	10µM*
O=P(O)(O)O[C@@H]1O[C@H](CO)[C@@H](O)[C@H](O)[C@@H]1O	x	0%[11.4 µM]	0%[11.5 µM]	3%[11.5 µM]	7%[11.4 µM]
CNC(=O)c1c(NC(=O)c2nc3ccccc3s2)sc2c1CCC2	x	-13%	u	x	0.63µM*
COCCn1c(C)cc(C(=O)COC(=O)c2cc3c(s2)CCC3)c1C	>57	-5%	u	-9%	9%
Cc1ccc(C(=O)OCC(=O)c2ccc(Cl)s2)s1	i	16µM*	-3%	-1%	-8%
Cc1cc2c(C)nc(-c3ccccc3)nc2o1	>57	1%	-1%	-2%	-4%
COc1ccc(CNc2ccnc(-c3cccc(NS(C)(=O)=O)c3)n2)c(OC)c1	x	0%[2.29 µM]	-3%	-3%	-5%
COc1cccc(Nc2ncc3nc(CCc4ccccc4)c(=O)n(C4CC4)c3n2)c1	x	0%[11.4 µM]	u	x	442%
CCCOC(=O)c1ccc(Nc2cc(C)nc3ncnn23)cc1	11*	1%	0%	-1%	8%

Compound activity as filed in PubChem.
